# Reference: publication PMC5540273 (PLoS ONE, 2017)
# What was measured:
# Conditions in all cases: concentration: 1 μM, replicates: in singlicate; n = 1
# [1] = system: TTK
# [2] = system: TXK
# [3] = system: TYK2(JH1domain-catalytic)
# [4] = system: TYK2(JH2domain-pseudokinase)
# [5] = system: TYRO3
# [6] = system: ULK1
# [7] = system: ULK2
# [8] = system: ULK3
# [9] = system: T1, VEGFR2
# T1 construct: gene KDR
# [10] = system: T2, VPS34
# T2 construct: gene PIK3C3
# [11] = system: VRK2
# [12] = system: WEE1
# [13] = system: WEE2
# [14] = system: WNK1
# [15] = system: WNK2
# [16] = system: WNK3
# [17] = system: WNK4
# [18] = system: T3, YANK1
# T3 construct: gene STK32A
# [19] = system: T4, YANK2
# T4 construct: gene STK32B
# [20] = system: T5, YANK3
# T5 construct: gene STK32C
# 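Also: KINOMEscan kinase panel screen.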
Compound,%Inh [1] [%],%Inh [2] [%],%Inh [3] [%],%Inh [4] [%],%Inh [5] [%],%Inh [6] [%],%Inh [7] [%],%Inh [8] [%],%Inh [9] [%],%Inh [10] [%],%Inh [11] [%],%Inh [12] [%],%Inh [13] [%],%Inh [14] [%],%Inh [15] [%],%Inh [16] [%],%Inh [17] [%],%Inh [18] [%],%Inh [19] [%],%Inh [20] [%]
Cl.O=C(Nc1cccc(-c2nn3ncccc3c2-c2ccnc(Nc3cccnc3)n2)c1)c1c(F)cccc1F [GSK312879],0,1,12,19,0,34,0,5,0,0,10,0,0,13,7,10,0,7,10,32
CC(=O)Nc1nc2cnc(Nc3cc(NC(=O)c4cccc(CCC#N)c4)ccc3C)nc2s1,16,0,21,27,1,0,20,0,29,12,0,0,0,0,22,0,11,15,9,34
CN1C(=O)C(Nc2ccc(Cl)c(C(=O)O)c2)=C(c2ccc(Cl)cc2)C1=O [SB-404290],22,0,0,0,0,2,2,24,6,28,0,0,21,0,0,5,16,0,0,0
Cc1ccc(-c2cc(-c3c[nH]nc3-c3ccccn3)ccn2)cc1 [GW684088],0,0,18,22,0,0,0,3,22,0,45,1,0,6,19,53,89,0,0,0
Cc1cccc(-c2nc(Nc3cccc(C(N)=O)c3)c3ccccc3n2)n1 [GW876019],0,0,19,25,9,0,0,0,0,4,0,5,9,0,0,0,0,0,0,0
CS(=O)(=O)c1ccc(-c2nc3n(c2-c2ccncc2)CCC3)cc1 [SKF-105942],0,0,0,0,0,19,0,11,0,0,12,0,10,0,0,0,29,0,0,100
Cc1ccccc1-n1cnc2c(N)ncnc21 [SKF-97510],0,0,0,0,25,0,0,0,0,0,0,1,0,0,0,0,0,0,0,0
COc1cc2ncn(-c3cc(OCC4CCCO4)c(C(N)=O)s3)c2cc1OC (centres unmarked) [GSK204607],0,9,15,31,0,0,0,0,8,0,19,9,3,0,8,12,35,9,0,0
COc1cc(Nc2nccc(N3CCC(NC(=O)Nc4cc(C)ccc4C)C3)n2)cc(OC)c1OC (centres unmarked) [GSK1379762],16,13,39,3,0,19,4,92.4,0,0,0,32,9,1,0,8,25,8,0,10
COc1ccc(Nc2nccc(NCCNC(=O)Nc3ccccc3F)n2)cc1 [GSK1379901],0,24,26,28,0,0,0,37,0,0,0,13,0,11,0,29,37,0,0,0
